High-throughput results as filed in PubChem BioAssay.
This is a sample that favours compounds with a hit; in the whole collection about 3.5% have one here.
MITF primary = MITF inhibitors, primary screen, biochemical, AlphaScreen, human; AlphaScreen MITF homodimerization, bead proximity signal; 650,000 tested, 0.91% active; AID 1259374, 2018; inhibition, % at 2.6 µM; in the data active = inhibition above about 50%
GPR151 activ = activators of human GPR151, primary screen, cell-based, PathHunter beta-arrestin, luminescence. G-protein coupled receptor 151 (Homo sapiens), Q8TDV0. AID 1508602, 2020. PathHunter beta-arrestin GPR151 cells. activation, % at 11.2 µM. 650,000 tested, 1% active; in the data active = activation above about 4.9%
TEAD-YAP block = TEAD-YAP interaction inhibition, primary screen, TEAD-YAP interaction inhibitor project, luminescence, HEK-TIYL cells; TEAD-Gal4/YAP UAS-luciferase luminescence; inhibition, % at 9.12 µM; 640,000 tested, 1.4% active; AID 1259422, 2018; in the data active = inhibition above about 32%
FBW7 activator = FBW7 E3 ligase activators, primary screen, biochemical, AlphaScreen, human | AlphaScreen FBW7–phospho-cyclin E peptide binding, activator screen | normalized activity (activation), % at 26.1 µM | 650,000 tested, 0.13% active; in the data active = normalized activity above about 1.9%;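 note: purified mutant Fbw7 with reduced substrate affinity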
Target sequence (Q969H0 whole entry, looked up): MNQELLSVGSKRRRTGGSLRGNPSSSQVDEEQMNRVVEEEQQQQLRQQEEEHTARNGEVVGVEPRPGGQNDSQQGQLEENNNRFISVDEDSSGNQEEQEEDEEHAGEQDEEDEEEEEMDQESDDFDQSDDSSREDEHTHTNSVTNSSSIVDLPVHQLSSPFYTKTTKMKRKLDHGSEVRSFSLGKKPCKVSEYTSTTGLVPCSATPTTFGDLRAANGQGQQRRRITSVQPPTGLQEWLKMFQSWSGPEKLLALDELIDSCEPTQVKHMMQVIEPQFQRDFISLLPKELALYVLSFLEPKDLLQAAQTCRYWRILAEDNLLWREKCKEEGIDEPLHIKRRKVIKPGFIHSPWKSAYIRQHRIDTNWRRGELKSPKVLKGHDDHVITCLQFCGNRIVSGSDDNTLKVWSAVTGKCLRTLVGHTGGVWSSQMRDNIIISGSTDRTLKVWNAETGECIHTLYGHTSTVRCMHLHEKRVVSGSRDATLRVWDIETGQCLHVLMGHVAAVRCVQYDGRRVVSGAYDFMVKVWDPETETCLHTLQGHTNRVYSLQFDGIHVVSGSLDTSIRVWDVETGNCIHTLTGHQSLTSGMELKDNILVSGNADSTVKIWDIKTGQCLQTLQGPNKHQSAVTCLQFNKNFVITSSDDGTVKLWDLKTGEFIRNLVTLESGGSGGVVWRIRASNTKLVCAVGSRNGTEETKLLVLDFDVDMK
MITF confirm = MITF inhibitors, retest of hits, confirmation, biochemical, AlphaScreen, triplicate; shares compounds with MITF primary; AlphaScreen MITF homodimerization, biotin/His-MITF beads; inhibition, % at 2.6 µM; 4,700 tested, 16% active; AID 1259372, 2018;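 active = inhibition above a cutoff derived from the DMSO control wells, cut at about 28% in these data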;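 note: inhibitors lower the bead chemiluminescence by keeping MITF from dimerizing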
AS interf DR = AlphaScreen optical interference compounds, dose response, counter-screen, biochemical, HTS; shares compounds with MITF primary; AlphaScreen optical interference counterscreen, cell-free; IC50, µM; 480 tested, 6% active; call rule not given here
AlphaScreen intf2 = AlphaScreen optical interference compounds, counter-screen for MITF inhibitor project, biochemical, triplicate | shares compounds with MITF primary | LysRS AlphaScreen counterscreen, signal interference | inhibition, % at 2.6 µM | 4,700 tested, 7.6% active | AID 1259376, 2018;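 active = inhibition above a cutoff derived from the DMSO control wells, cut at about 30% in these data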
Of the large screens only hits and unclear results are named; the others gave an inactive call (follow-up assays come after a bar, where shown).

CCCCCCN(CCCCCC)CC(=O)Nc1c(C)c(CC)nc2ccccc12	MITF primary 68.9 | MITF confirm inactive | AlphaScreen intf2 inactive
C=CCNCCOc1ccc(C)cc1[N+](=O)[O-]	MITF primary 52.2 | MITF confirm inactive | AlphaScreen intf2 inactive
Cc1nc2sccn2c1-c1csc(Nc2ccc(N)cc2)n1	none
CN1CCN(CCOCCOc2ccc(Cl)c(Cl)c2)CC1	MITF primary 57.3 | MITF confirm inactive | AlphaScreen intf2 inactive
COc1ccc(Nc2nc(-c3cccs3)cs2)c(OC)c1	MITF primary 71 | MITF confirm inactive | AlphaScreen intf2 inactive
CC(=O)c1ccc(-c2ccc(/C=C/[N+](=O)[O-])o2)cc1	MITF primary 69 | MITF confirm 56 | AlphaScreen intf2 31
c1ccc(-c2ccc(OCCCN3CCNCC3)cc2)cc1	none
COc1ccc(CN2CCN(Cc3ccc(C)cc3)CC2)c(OC)c1	MITF primary 79.0 | MITF confirm inactive | AlphaScreen intf2 inactive
Cc1cc(C)nc(NS(=O)(=O)c2ccc(Nc3nc(-c4ccccc4)cs3)cc2)n1	none
CCCOC(=O)C1=C(C)NC2=C(C(=O)CC(c3ccc(OC)c(OC)c3)C2)C1c1ccccc1C (configuration not stated)	none
CC(=O)Nc1ccc(NC(=O)CCn2c(=S)oc3ccccc32)cc1	none
Cc1ccc(/C=C/C(=O)NCc2ccccn2)o1	MITF primary 61 | MITF confirm 39 | AS interf DR inactive | AlphaScreen intf2 inactive
c1ccc(CCCN2CCC(NCc3ccco3)CC2)cc1	none
COc1ccc(CCNc2nc(Nc3ccc(C(F)(F)F)cc3)nc3c2ncn3-c2ccsc2)cc1	none
CCCCn1c(=O)[nH]c(=O)c2c1nc(-c1ccc(C)c([N+](=O)[O-])c1)n2CC	none
Brc1cccc(OCCn2cnc3ccccc32)c1	MITF primary 68 | MITF confirm inactive | AlphaScreen intf2 inactive
O=C(OCC(=O)c1ccc([N+](=O)[O-])cc1)C(=O)OCC(=O)c1ccc([N+](=O)[O-])cc1	MITF primary 61 | MITF confirm inactive | AlphaScreen intf2 inactive
CC(C)CCN1NC2(CCCCC2)NC1=S	MITF primary 65 | MITF confirm inactive | AlphaScreen intf2 inactive
COCc1ccc(-c2ccc(OC3CCN(c4nccc(OC)n4)CC3)cc2)cc1	none
CCOc1ccc(OCC)c(S(=O)(=O)NCc2cccnc2)c1	MITF primary 56.5 | MITF confirm inactive | AlphaScreen intf2 inactive
Oc1ccc(CNc2ccccc2Br)c2cccnc12	MITF primary 71 | MITF confirm 42 | AlphaScreen intf2 87
COc1cccc(C2Nc3ccccc3NC3=C2C(=O)CC(c2ccc(Cl)cc2)C3)c1OC (configuration not stated)	none
O=C(Nc1cccnc1)Nc1cccc(F)c1	none
CCCCCCC(=O)Oc1ccc2cc(OC(=O)CCCCCC)ccc2c1	none
COCCn1nnnc1C(C(C)C)N1CCSCC1 (configuration not stated)	MITF primary 59 | MITF confirm inactive | AlphaScreen intf2 inactive
O=C(NCCO)c1cccc(-c2cccs2)c1	MITF primary 58.9 | MITF confirm 58.9 | AS interf DR inactive | AlphaScreen intf2 inactive
Cc1cccc(CN2CCN(CC3CC4C=CC3C4)CC2)c1 (configuration not stated)	MITF primary 57 | MITF confirm inactive | AlphaScreen intf2 inactive
O=C(O)c1ccc(CS(=O)(=O)c2ccccc2)o1	MITF primary 56 | MITF confirm 74 | AS interf DR inactive | AlphaScreen intf2 inactive
N[C@H](Cc1ccc(I)cc1)C(=O)O	none
COC1=C(OC)C(=O)C(C/C=C(\C)CC/C=C(\C)CC/C=C(\C)CC/C=C(/C)CC/C=C(\C)CC/C=C(\C)CC/C=C(\C)CC/C=C(\C)CC/C=C(\C)CCC=C(C)C)=C(C)C1=O	none
CC(C)Oc1ccccc1OCCCn1c(-c2ccc(Cl)cc2)nc2ccccc2c1=O	none
CCN(C(=O)CN1CCN(C)CC1)c1cccc2ccccc12	MITF primary 85 | MITF confirm inactive | AlphaScreen intf2 inactive
C1=CC2CC1CC2CN1CCN(Cc2ccccn2)CC1 (configuration not stated)	MITF primary 73.7 | MITF confirm inactive | AlphaScreen intf2 inactive
Clc1ccccc1OCCCCN1CCNCC1	MITF primary 54.5 | MITF confirm inactive | AlphaScreen intf2 inactive
O=C1COc2cc(S(=O)(=O)N3CCC(Cc4ccccc4)CC3)ccc2N1	none
CN1CCCN(Cc2ccc(Cl)c(Cl)c2)CC1	none
COc1cc(/C=N\NC(=O)COc2ccc(C)cc2C)cc(OC)c1O	none
O=C(COc1ccc([N+](=O)[O-])cc1)Nc1ccc(N2CCOCC2)cc1	none
Cc1noc(N)c1C1(O)C(=O)Nc2ccc([N+](=O)[O-])cc21 (configuration not stated)	none
O=C1C(=O)N(CCBr)C(c2ccccc2)/C1=C(\O)c1ccccc1 (configuration not stated)	MITF primary 59.1 | MITF confirm inactive | AlphaScreen intf2 inactive
Cc1ccc(-c2ncn(-c3ccc(Nc4cc(Nc5ccccc5C(N)=O)c(C5CC5)cn4)cc3)n2)cn1	none
OC1CCN(c2cc(-c3ccccc3F)nc(-c3ccccc3)n2)CC1	none
Cc1ccc(NC(=O)c2cnc3ccc(C)cn3c2=O)cc1	none
CCCCN1CCN(c2ccc(C(F)(F)F)cn2)C1=O	none
Cc1cc(C)cc(NC(=O)CN2CCc3ccccc3C2)c1	MITF primary 69 | MITF confirm inactive | AlphaScreen intf2 inactive
O=C(N1CCOCC1)N1CCN(S(=O)(=O)N2CCCC2)CC1	none
COc1ccc(N2CCN(c3ncnc4sc(C(=O)NCc5ccccc5Cl)c(C)c34)CC2)cc1	none
Cc1ccc(N(CCOC(=O)c2ccccc2)S(=O)(=O)c2ccc(NC3=NS(=O)(=O)c4ccccc43)cc2)cc1	none
Cc1cc(C)cc(NC(=O)CCN2CCc3ccccc3C2)c1	none
Cc1cc(C)nc(N/N=C/c2cc([N+](=O)[O-])ccc2O)n1	none
COc1cccc(CNC(=O)c2cc(-c3ccncc3)nc3ccccc23)c1	none
O=C(c1ccc(=O)oc1)N1CCc2ccccc21	MITF primary 74 | MITF confirm 76 | AS interf DR inactive | AlphaScreen intf2 inactive
COc1cc(CN2CCC(N3CCCCC3)CC2)cc(OC)c1OC	none
O=C(O)Cc1ccc(N=Cc2cccc([N+](=O)[O-])c2O)cc1	MITF primary 94.2 | MITF confirm inactive | AlphaScreen intf2 inactive
CCCOc1ccc(C2Oc3ccc(Br)cc3C3CC(c4ccccc4)=NN32)cc1 (configuration not stated)	none
CCN(CC)c1ccc(/C=N\NC(=O)c2ccc(O)cc2)c(O)c1	none
